PTAP-TSG101 blk: qHTS Validation Assay for Inhibitors of HIV-1 Budding by Blocking the Interaction of PTAP/TSG101: Sytravon Library Screen. Fluorescence polarization, FITC-PTAP peptide/Tsg101, 20 min. Potency, µM (titrated, usually from 115 µM), usual class: inhibitors. 44,000 tested, under 10 active. AID 1347069, 2019; also: potency is read from the fitted curve at half-maximal effect; 0% is about no effect
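FITC-labeled PTAP peptide (50 nM final) binding to Tsg101 binding domain (10 uM final) read by fluorescence polarization after 20 min at r.t. in HEPES pH 7.5 buffer. Actives by CRC class, <25 µM.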
HTT promoter inh: Primary qHTS for Identification of Small Molecule Inhibitors of Huntingtin Promoter Activity. actives 0.93% (n = 48,000). HEK293 HTT promoter firefly luciferase reporter, 24 h. Potency, µM (highest dose often 57.5 µM), for the others: at the top dose activity change, negative = inhibition, most hits filed as inhibitors; also: potency is read from the fitted curve at half-maximal effect; nearly all actives have a fitted effect of over 50% in size
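Firefly luciferase signal from promoter-reporter HEK293 cells was scaled between vehicle (0%) and zero RLU (-100%). Compounds were tested at final concentrations of up to 57.5 uM over 24 h at 37 degrees C. PTC124 at 50 uM final served as control inhibitor.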
B2AR arrestin ag: qHTS assay of beta-arrestin-biased ligands of beta2-adrenergic receptor: NCGC Sytravon Library Screen; HTLA Tango cells, beta-arrestin recruitment, luciferase luminescence, 18 h; 44,000 tested, under 10 active; Beta-2 adrenergic receptor (Homo sapiens), P07550; Potency, µM (highest dose often 46.1 µM), actives largely listed as activators;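 also: potency is read from the fitted curve at half-maximal effect; 0% = DMSO and full agonism = EC100 isoproterenol or metaproterenol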
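Tango cells (recombinant beta2-AR, beta-arrestin, tTA-driven luciferase), 1500/well in DMEM 1% FBS, treated 18 h at 37 °C with compounds up to 46 µM; luciferin mix added, luminescence read after 15 min; %activity curves fitted and curve-classed.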
GALK inhibitor: qHTS Assay for Inhibitors of Human Galactokinase (GALK): NCGC Sytravon Library Screen; AID 1347072, 2019; recombinant GALK, Kinase-Glo ATP luminescence, 1 h; 44,000 tested, under 10 active; Potency, µM (titrated, usually from 57.5 µM), for inactives: top-dose activity, negative = inhibition, most hits filed as inhibitors;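 also: plate controls were full GALK reaction for no effect and reaction lacking GALK for full effect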
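Compounds were pinned into ATP buffer, then GALK-galactose mix was added (final 5 nM enzyme, 35 uM ATP, 100 uM galactose, pH 8.0). After 1 h at room temperature, Kinase-Glo Plus was added and luminescence read.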
HTT-AS promoter: Primary qHTS for Identification of Small Molecule Activators of Huntingtin-Antisense Promoter Activity | HEK293 HTT-AS promoter firefly luciferase reporter, 24 h; response scale: percent change from vehicle, -100% = no light | Potency, µM (top dose mostly 57.5 µM), without a hit: top-dose activity change, positive = activation, usual class: activators | actives 0.24% (n = 48,000) | AID 1508624, 2021; also: potency is read from the fitted curve at half-maximal effect; nearly all actives have a fitted effect of over 55% in size
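Firefly luciferase readout (Dual-Glo, 10 min RT) after 24 h, 37 °C compound exposure (final up to 57.5 uM) of HEK293 reporter cells cultured 24 h beforehand; PTC124 at 50 uM final as control inhibitor; activity scaled vehicle 0%, zero RLU -100%.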
DRV1 agonist: qHTS for Agonists of Human Resolvin D1 Receptor DRV1; Probable G-protein coupled receptor 32 (Homo sapiens), O75388; CHO-K1 GPR32 beta-arrestin PathHunter luminescence, 90 min; zero percent set by DMSO-only wells; activation, % at 76.9 µM; actives 2.5% (n = 48,000);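 active = activation of at least 60% and not above a set upper limit, about 1 call in 100 departs from these limits; inconclusive = activation of 40% to 60%, or above that upper limit; inactive = activation under 40%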; also: 0% is about no effect
Target sequence (O75388 whole entry, looked up): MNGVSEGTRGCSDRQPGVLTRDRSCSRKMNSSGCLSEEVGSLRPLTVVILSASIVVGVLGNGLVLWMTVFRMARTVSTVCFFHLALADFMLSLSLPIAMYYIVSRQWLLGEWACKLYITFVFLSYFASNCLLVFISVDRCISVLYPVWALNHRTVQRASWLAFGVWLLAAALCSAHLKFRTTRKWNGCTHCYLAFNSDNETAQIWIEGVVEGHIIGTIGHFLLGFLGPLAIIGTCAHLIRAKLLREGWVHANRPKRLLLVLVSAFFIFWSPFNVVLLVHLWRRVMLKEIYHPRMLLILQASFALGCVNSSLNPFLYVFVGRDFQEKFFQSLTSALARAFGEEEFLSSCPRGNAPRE
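GPR32 activation in stably transfected CHO-K1 cells, detected as beta-arrestin recruitment by enzyme-fragment complementation. Compound exposure: 90 min, 37 °C.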
* hit, by the source's call; i = inactive; ? = inconclusive; . = no result shown; [ ] = dose if it differs, or a comment. An excerpt weighted towards active compounds, which were near 3.6% of everything screened. Unless noted, calls follow the shape of the dose curve; as a rule, active = well fitted curve in the direction sought with a large enough effect; inconclusive = small, poorly fitted or top-dose-only effect, or another doubt; inactive = no such curve, though single readings can be large; an effect the other way counts as inactive or inconclusive.

SMILES	PTAP-TSG101 blk	HTT promoter inh	B2AR arrestin ag	GALK inhibitor	HTT-AS promoter	DRV1 agonist
CCCCN(CCCC)c1nc(-c2ccccc2)nc2ccccc12	i	-23%	i	-3%	-30%	110*
O=C(Cc1ccccc1)Nc1cccc(-c2cn3cccnc3n2)c1	i	53%	i	1%	11µM*	17
CCCCCN=C(N)N/N=C/c1c[nH]c2ccc(OC)cc12	.	?	.	.	-42%	73*
CC(Nc1ncnc2c1cnn2-c1cccc(Cl)c1)c1ccccc1 (stereo not given)	i	3%	i	4%	29%	91*
CCc1ccc(N(C)S(=O)(=O)c2ccc3[nH]cc(C(=O)NCC4CCCO4)c(=O)c3c2)cc1 (stereo not given)	i	?	i	1%	-45%	110*
CC(C=CC1=C(C)CCCC1(C)C)=CC=CC(C)=CC(=O)Nc1ccc(O)cc1	.	?	.	.	-45%[116 µM]	.
O=C(CSc1nc2cc3ccccc3cc2[nH]1)Nc1cccc(C(F)(F)F)c1	i	-26%	i	3%	7%[11.5 µM]	94*
Cc1nc2cccnc2n1C1CCN(S(C)(=O)=O)CC1	i	.	i	-1%	.	16
O=C1CC(c2nc(-c3ccccc3)no2)CN1c1ccccc1 (stereo not given)	i	0%	i	1%	9%	65*
Cc1cccc(N2CCN(C(=O)c3cc4c(=O)[nH]c5ccc(C)cc5c4s3)CC2C)c1 (stereo not given)	i	13µM*	i	0%	-68%	-3
COc1ccc(NS(=O)(=O)c2ccc(N3CCCCS3(=O)=O)cc2)cc1Cl	i	14µM*	i	-1%	-24%	12
CC(C)c1ccc(C2=CC(c3cccc(Cl)c3)n3ncnc3N2)cc1 (stereo not given)	i	-37%	i	1%	-20%	74*
CCOc1cc2ncc(C#N)c(Nc3ccc(OCc4ccccn4)c(Cl)c3)c2cc1NC(=O)C=CCN(C)C	.	-27%	.	.	-24%	.
Cc1ccc(Cn2c(C(=O)O)c(CNCc3cccs3)c3ccc(C)cc32)cc1	i	?	i	3%	-32%	111*
Cc1cc([C@@H](C)Nc2ccccc2C(=O)O)c2nc(N3CCOCC3)cc(=O)n2c1	.	?	.	.	-32%[116 µM]	.
CC(C)(N)C(=O)N[C@H](COCc1ccccc1)C(=O)N1CCC2(CC1)CN(S(C)(=O)=O)c1ccccc12	.	4%	.	.	-4%	.
Fc1ccc(-n2ncc3c(Nc4ccc5c(c4)OCCO5)ncnc32)cc1	i	2%	i	1%	?	92*
COc1ccc(/C=C/C(=O)Nc2nc(-c3cccs3)ns2)cc1	i	-16%	i	7%	-20%	14
O=c1[nH]c2ccccc2c(=O)n1CCCl	.	10%	.	.	-3%	-4
CC(=O)Nc1ccc(Nc2ncnc3sc4c(c23)CCCC4)cc1	i	11%	i	-1%	-12%	97*
Cc1ccc(NC(=O)COc2ccc(-c3nn(C)c(=O)c4ccccc34)cc2)cc1	i	?	i	0%	-36%	26
Cc1cc(C(=O)NOCCO)c(Nc2ccc(I)cc2F)n(C)c1=O	.	-12%	.	.	-24%	.
Cc1cnn(C)c1C(=O)Nc1cc(Nc2ccc3c(C=Cc4ccccn4)n[nH]c3c2)ccc1F	.	?	.	.	-87%	.
Cc1ccc(S(=O)(=O)N2CCCc3cc(NS(=O)(=O)c4ccc(C)c(C)c4)ccc32)cc1	i	?	i	-4%	-26%	-20
CCOc1ccc(NCc2cccn2-c2nnc(N3CCC(C(=O)NCc4cccc(OC)c4)CC3)s2)cc1	i	?	i	5%	-46%	-33

Source: PubChem BioAssay
